Measurements published in PubChem BioAssay (Tox21).
Calls of active or inactive are those of the source. A call without a number means that no potency is given here. The call rests on the fitted dose curve.

Assay: G protein-coupled receptor (GPCR) small molecule agonists, calcium flux assay: HEK293 wild type cell line counter screen (AID 1920065)
Details: HEK293 WT calcium flux, fluorescence, agonist mode; series mostly up to 57.6 µM
Text: U.S. Tox21 Program National Center for Advancing Translational Sciences [NCATS] Division of Preclinical Innovation [DPI] U.S. Environmental Protection Agency [EPA] National Institutes of Environmental Health Sciences [NIEHS] National Toxicology Program [NTP] U.S. Food and Drug Administration [FDA] Assay overview: The increased intracellular calcium release that occurred upon G protein-coupled receptor (GPCR) activation led to the frequent use of calcium flux assays to detect GPCR activation. For the purpose of studying and screening compounds that may activate GPCR, receptor-overexpressing models were typically generated using Hek293 wild-type (WT) cells. In order to eliminate the compounds that may have induced calcium release for non-specific activation, a counter-assay utilizing calcium flux on Hek293 WT cells was performed. The data were formulated in order to serve as a control for any calcium flux detection utilizing Hek293 cells with either GPCR overexpression or gene modification. The procurement of Hek293 WT cells from ATCC. Fluorescence intensity can be utilized to determine the activation of the compound in a calcium flux assay. As a counter control, this cell line was utilized to screen the Tox21 10K compound library.
Assay Protocol Summary: Hek293 cells were dispensed at 1500cells/4uL/well in 1536-well black wall/clear bottom plates using a multidrop dispenser. After the assay plates were incubated at a 37 C/5% CO2 incubator for 18 hours, 4 uL of Calcium Dye Solution was added to each well. The plates were incubated at 37 C for 1 hour. For agonist mode, 23 nL of compounds dissolved in DMSO, positive control (ATP) or DMSO only was transferred to the assay plate by a pin tool station. The fluorescence intensity in the plates was measured using FDSS 7000EX kinetic plate reader with a filter set of Ex/Em=480/540 for 3 min at 1 sec intervals. Each test compound was measured at 15 concentrations and in triplicates.

| Structure (SMILES) | Potency |
| --- | --- |
| CCc1nc(N)nc(N)c1-c1ccc(Cl)cc1 | inactive |
| CC(=O)OCCC(C)C | inactive |
| CCCCC(CC)COC(=O)/C=C/c1ccc(OC)cc1 (stereo not given) | inactive |
| CC1=C(C)S(=O)(=O)CCS1(=O)=O | inactive |
| CCCCCCCC(=O)OCC(COC(=O)CCCCCCC)OC(=O)CCCCCCC | inactive |
| COc1ccc(NC(C)=O)cc1N | inactive |
| Cc1cc(CC(=O)O)n(C)c1C(=O)c1ccc(Cl)cc1 | inactive |
| O=C(O)/C=C\C(=O)O | inactive |
| C1CNCCN1 | inactive |
| CCNc1cccc(C)c1 | inactive |
| COc1ccc(OC)cc1 | inactive |
| OC[C@@H](O)[C@@H](O)[C@H](O)[C@H](O)CO | inactive |
| CCCCCCCC(=O)OC | inactive |
| CCCOCC(C)O (stereo not given) | inactive |
| CC(=O)[C@H]1CC[C@H]2[C@@H]3CC=C4C[C@@H](O)CC[C@]4(C)[C@H]3CC[C@]12C | inactive |
| CCCCCCCCCCCCCCCCO | inactive |
| CC(=O)c1nccs1 | inactive |
| CCCCOCCOCCOC(C)=O | inactive |
| NC(=O)c1ncn([C@@H]2O[C@H](CO)[C@@H](O)[C@H]2O)n1 | inactive |
| CC(C)CC(=O)CC(C)C | inactive |

| Structure (SMILES) | Potency |
| --- | --- |
| C[C@@H](O)[C@H]1C(=O)N2C(C(=O)O)=C(S[C@@H]3CN[C@H](C(=O)N(C)C)C3)[C@H](C)[C@H]12 | inactive |
| C=C(C)CNCC | inactive |
| O=C(OCc1ccccc1)c1ccccc1 | inactive |
| Cc1ccc(S(=O)(=O)N=C=O)cc1 | inactive |
| C=C(C)C(=O)OCCOC(=O)C(=C)C | inactive |
| C=C(C)C(=O)O[C@H]1C[C@@H]2CC[C@@]1(C)C2(C)C | inactive |
| COc1ccccc1O | inactive |
| Cc1cccc(O)c1C | inactive |
| O=NO | inactive |
| Cc1cccc(C(=O)O)c1 | inactive |
| CC(C)(C)C1CCC(O)CC1 (stereo not given) | inactive |
| C1COCCN1 | inactive |
| CCCCCC(N)=O | inactive |
| CCCCCC/C=C/CCCCCCCC(=O)O | inactive |
| CCCCCCCCCCN | inactive |
| c1ccc2[nH]c(-c3cscn3)nc2c1 | inactive |
| CCN(CC)CCOC(=O)c1ccc(N)cc1 | inactive |
| NC(N)=Nc1nc(CSCC/C(N)=N/S(N)(=O)=O)cs1 | inactive |
| CN(C)c1nc(N(C)C)nc(N(C)C)n1 | inactive |
| CC(C)c1ccc(C(C)C)cc1 | inactive |
